Experimental data reported in PubChem BioAssay (NCATS).
Records with an inconclusive call do not appear. Entries that show only a call come without a potency. Active and inactive are the calls of the source. Calls come from the whole dose curve; as a rule, active = well fitted cell-killing curve with a large enough effect; inconclusive = small, poorly fitted or top-dose-only effect, or effect the other way; inactive = no such curve, though single readings can be large or run the other way.

test: qHTS of pediatric cancer cell lines to identify multiple opportunities for drug repurposing: Confirmatory screen for RD cells (AID 1347124); details: RD rhabdomyosarcoma cell viability; series mostly up to 45.9 µM;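 note: cells exposed to compound for 48 h before viability readout; nearly all actives have a fitted effect of over 65% in size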
How it was run: (§1)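 Cells (500-1,000/well) rested 5 h, then received compounds for 48 h; metabolically active cells were measured by CellTiter-Glo luminescence. Final concentrations spanned up to 46 µM (MIPE, 11-point) or 0.59 nM-46 µM (NPC, 8-point) in primary screens, 11-point in follow-ups.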
Potency is the fitted concentration of half-maximal effect.

| SMILES | Potency |
| --- | --- |
| O=NN(CCCl)C(=O)NCCCl | inactive |
| COc1cccc2cc(-c3nc(C4CCC(C(=O)O)CC4)n4ncnc(N)c34)[nH]c12 (centres undefined) | inactive |
| Nc1nc2c(ncn2COCCO)c(=O)[nH]1 | inactive |
| CCN(CC)CCCC(C)Nc1ccnc2cc(Cl)ccc12 (centres undefined) | inactive |
| CCCS(=O)(=O)Nc1ccc(F)c(C(=O)c2c[nH]c3ncc(-c4ccc(Cl)cc4)cc23)c1F | inactive |
| COCC(=O)NCC=Cc1ccc2ncnc(Nc3ccc(Oc4ccc(C)nc4)c(C)c3)c2c1 | inactive |
| NCCCC(N)(C(=O)O)C(F)F (centres undefined) | inactive |
| CCC(C)n1ncn(-c2ccc(N3CCN(c4ccc(OC[C@H]5CO[C@](Cn6cncn6)(c6ccc(Cl)cc6Cl)O5)cc4)CC3)cc2)c1=O (some centres undefined) | inactive |
| CN1CCN(CCCN2c3ccccc3Sc3ccc(C(F)(F)F)cc32)CC1 | 23.3 µM (active) |
| COc1ccc(-c2oc3cc(OC)ccc3c2C(=O)c2ccc(C#N)cc2)cc1 | inactive |
| Nc1nc2ccc(OC(F)(F)F)cc2s1 | inactive |
| Cc1c(CN2CCN(C(=O)C(C)C)CC2)sc2c(N3CCOCC3)nc(-c3cnc(N)nc3)nc12 | 2.08 µM (active) |
| Cn1cnc2c(F)c(Nc3ccc(Br)cc3Cl)c(C(=O)NOCCO)cc21 | inactive |
| COc1ccc(-c2ccc3c(N4CCOCC4)nc(N4C[C@@H](C)O[C@@H](C)C4)nc3n2)cc1CO | 1.31 µM (active) |
| CNCc1ccc(-c2[nH]c3cc(F)cc4c3c2CCNC4=O)cc1 | inactive |
| Cc1c(C)c2c(c(C)c1O)CCC(C)(COc1ccc(CC3SC(=O)NC3=O)cc1)O2 (centres undefined) | inactive |
| C#Cc1cccc(Nc2ncnc3cc(OCCOC)c(OCCOC)cc23)c1 | inactive |
| NC(N)=NC(=O)c1nc(Cl)c(N)nc1N | inactive |
| Cc1cn[nH]c1 | inactive |
| NC(=O)c1ccc(I)c([N+](=O)[O-])c1 | inactive |
| Nc1nc2[nH]cc(CCc3ccc(C(=O)N[C@@H](CCC(=O)O)C(=O)O)cc3)c2c(=O)[nH]1 | inactive |
| C[C@]1(c2nc3c(C(N)=O)cccc3[nH]2)CCCN1 | inactive |
| O=C(c1cc(Cc2n[nH]c(=O)c3ccccc23)ccc1F)N1CCN(C(=O)C2CC2)CC1 | inactive |

test: qHTS of pediatric cancer cell lines to identify multiple opportunities for drug repurposing: Confirmatory screen for Rh30 cells (AID 1347126); details: Rh30 rhabdomyosarcoma cell viability; series mostly up to 45.9 µM; note: nearly all actives have a fitted effect of over 55% in size
How it was run: as §1

| SMILES | Potency |
| --- | --- |
| O=NN(CCCl)C(=O)NCCCl | inactive |
| COc1cccc2cc(-c3nc(C4CCC(C(=O)O)CC4)n4ncnc(N)c34)[nH]c12 (centres undefined) | 10.4 µM (active) |
| Nc1nc2c(ncn2COCCO)c(=O)[nH]1 | inactive |
| CCN(CC)CCCC(C)Nc1ccnc2cc(Cl)ccc12 (centres undefined) | inactive |
| COCC(=O)NCC=Cc1ccc2ncnc(Nc3ccc(Oc4ccc(C)nc4)c(C)c3)c2c1 | 2.93 µM (active) |
| COc1cc2nccc(Oc3ccc(NC(=O)NC4CC4)c(Cl)c3)c2cc1C(N)=O | inactive |
| NCCCC(N)(C(=O)O)C(F)F (centres undefined) | inactive |
| CCC(C)n1ncn(-c2ccc(N3CCN(c4ccc(OC[C@H]5CO[C@](Cn6cncn6)(c6ccc(Cl)cc6Cl)O5)cc4)CC3)cc2)c1=O (some centres undefined) | inactive |
| COc1ccc(-c2oc3cc(OC)ccc3c2C(=O)c2ccc(C#N)cc2)cc1 | inactive |
| Nc1nc2ccc(OC(F)(F)F)cc2s1 | inactive |
| Cc1c(CN2CCN(C(=O)C(C)C)CC2)sc2c(N3CCOCC3)nc(-c3cnc(N)nc3)nc12 | 0.928 µM (active) |
| Cn1cnc2c(F)c(Nc3ccc(Br)cc3Cl)c(C(=O)NOCCO)cc21 | inactive |
| COc1ccc(-c2ccc3c(N4CCOCC4)nc(N4C[C@@H](C)O[C@@H](C)C4)nc3n2)cc1CO | 0.657 µM (active) |
| CNCc1ccc(-c2[nH]c3cc(F)cc4c3c2CCNC4=O)cc1 | inactive |
| COc1ccc(-c2ccc3c(N4CCOC[C@H]4C)nc(N4CCOC[C@H]4C)nc3n2)cc1CO | 0.185 µM (active) |
| CO[C@@H]1[C@H](N(C)C(=O)c2ccccc2)C[C@H]2O[C@]1(C)n1c3ccccc3c3c4c(c5c6ccccc6n2c5c31)C(=O)NC4 | inactive |
| Cc1c(C)c2c(c(C)c1O)CCC(C)(COc1ccc(CC3SC(=O)NC3=O)cc1)O2 (centres undefined) | inactive |
| Cc1cn[nH]c1 | inactive |
| Cc1oncc1C(=O)Nc1ccc(C(F)(F)F)cc1 | inactive |
| Nc1nc2[nH]cc(CCc3ccc(C(=O)N[C@@H](CCC(=O)O)C(=O)O)cc3)c2c(=O)[nH]1 | inactive |
| C[C@]1(c2nc3c(C(N)=O)cccc3[nH]2)CCCN1 | inactive |
| O=C(c1cc(Cc2n[nH]c(=O)c3ccccc23)ccc1F)N1CCN(C(=O)C2CC2)CC1 | inactive |

test: qHTS of pediatric cancer cell lines to identify multiple opportunities for drug repurposing: Confirmatory screen for Saos-2 cells (AID 1347127); details: Saos-2 osteosarcoma cell viability; series mostly up to 45.9 µM; note: nearly all actives have a fitted effect of over 60% in size
How it was run: as §1

| SMILES | Potency |
| --- | --- |
| O=NN(CCCl)C(=O)NCCCl | inactive |
| Nc1nc2c(ncn2COCCO)c(=O)[nH]1 | inactive |
| CCN(CC)CCCC(C)Nc1ccnc2cc(Cl)ccc12 (centres undefined) | inactive |
| NCCCC(N)(C(=O)O)C(F)F (centres undefined) | inactive |
| CCC(C)n1ncn(-c2ccc(N3CCN(c4ccc(OC[C@H]5CO[C@](Cn6cncn6)(c6ccc(Cl)cc6Cl)O5)cc4)CC3)cc2)c1=O (some centres undefined) | inactive |
| CN1CCN(CCCN2c3ccccc3Sc3ccc(C(F)(F)F)cc32)CC1 | 20.8 µM (active) |
| COc1ccc(-c2oc3cc(OC)ccc3c2C(=O)c2ccc(C#N)cc2)cc1 | inactive |
| Cc1c(CN2CCN(C(=O)C(C)C)CC2)sc2c(N3CCOCC3)nc(-c3cnc(N)nc3)nc12 | 0.928 µM (active) |
| Cn1cnc2c(F)c(Nc3ccc(Br)cc3Cl)c(C(=O)NOCCO)cc21 | inactive |
| Oc1cccc(-c2nc(N3CCOCC3)c3oc4ncccc4c3n2)c1 | 0.38 µM (active) |
| CNCc1ccc(-c2[nH]c3cc(F)cc4c3c2CCNC4=O)cc1 | inactive |
| COc1ccc(-c2ccc3c(N4CCOC[C@H]4C)nc(N4CCOC[C@H]4C)nc3n2)cc1CO | 0.928 µM (active) |
| Cc1c(C)c2c(c(C)c1O)CCC(C)(COc1ccc(CC3SC(=O)NC3=O)cc1)O2 (centres undefined) | inactive |
| C#Cc1cccc(Nc2ncnc3cc(OCCOC)c(OCCOC)cc23)c1 | inactive |
| Cc1cn[nH]c1 | inactive |
| Cc1oncc1C(=O)Nc1ccc(C(F)(F)F)cc1 | inactive |
| NC(=O)c1ccc(I)c([N+](=O)[O-])c1 | inactive |
| C[C@]1(c2nc3c(C(N)=O)cccc3[nH]2)CCCN1 | inactive |
| O=C(c1cc(Cc2n[nH]c(=O)c3ccccc23)ccc1F)N1CCN(C(=O)C2CC2)CC1 | inactive |
